The source of these data is PubChem BioAssay AID623911 (Vanderbilt High Throughput Screening Facility, 2012).

In all, about 2,100 compounds went through this assay and about 770 (37%) were called active. This is one part of the list. A number with no mark means an inactive call.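 How the source made its calls: active means by-eye trace score of 1 for enhancers or -1 for inhibitors, so actives lie on both sides (some results past the limit were not filed as active); inactive means score 0, or 3 fluorescent, or 4 baseline rise.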

Chain of G protein-activated inward rectifier potassium channel 2 (Homo sapiens) + G protein-activated inward rectifier potassium channel 1 (Homo sapiens) (P48051 whole entry, looked up): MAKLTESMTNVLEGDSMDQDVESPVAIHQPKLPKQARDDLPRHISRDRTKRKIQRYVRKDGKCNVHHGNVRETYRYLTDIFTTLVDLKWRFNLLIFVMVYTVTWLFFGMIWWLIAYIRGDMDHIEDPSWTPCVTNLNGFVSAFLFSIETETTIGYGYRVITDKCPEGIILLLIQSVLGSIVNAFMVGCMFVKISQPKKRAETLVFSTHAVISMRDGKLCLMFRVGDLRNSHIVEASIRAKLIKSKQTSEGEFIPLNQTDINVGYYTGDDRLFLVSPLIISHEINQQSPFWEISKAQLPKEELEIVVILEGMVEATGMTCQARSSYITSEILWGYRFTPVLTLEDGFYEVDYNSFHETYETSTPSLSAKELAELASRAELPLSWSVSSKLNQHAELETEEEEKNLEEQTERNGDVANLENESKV
Chain of G protein-activated inward rectifier potassium channel 2 (Homo sapiens) + G protein-activated inward rectifier potassium channel 1 (Homo sapiens) (P48549 whole entry, looked up): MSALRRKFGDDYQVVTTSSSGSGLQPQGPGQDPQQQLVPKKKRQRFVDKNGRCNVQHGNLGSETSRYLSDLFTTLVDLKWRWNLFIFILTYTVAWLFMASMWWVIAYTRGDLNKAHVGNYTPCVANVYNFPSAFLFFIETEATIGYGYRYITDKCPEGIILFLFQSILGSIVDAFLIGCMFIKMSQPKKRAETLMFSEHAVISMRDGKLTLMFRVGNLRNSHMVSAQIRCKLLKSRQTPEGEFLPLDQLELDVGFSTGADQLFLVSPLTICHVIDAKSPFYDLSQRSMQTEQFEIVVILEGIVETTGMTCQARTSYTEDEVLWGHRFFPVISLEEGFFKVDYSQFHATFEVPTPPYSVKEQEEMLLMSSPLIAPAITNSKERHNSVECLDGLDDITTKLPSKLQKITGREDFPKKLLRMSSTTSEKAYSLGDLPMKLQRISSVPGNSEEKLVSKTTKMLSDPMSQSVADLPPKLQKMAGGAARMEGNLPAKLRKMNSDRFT

The assay addresses G protein-activated inward rectifier potassium channel 2 (Homo sapiens) + G protein-activated inward rectifier potassium channel 1 (Homo sapiens) (UniProt P48051+P48549). The assay can be described thus: GIRK1/2 thallium flux modulators, retest, confirmation, cell-based, HEK293 rmGlu8/hGIRK1/2, FluoZin-2 (AID 623911). To be noted: HEK293 rmGlu8/hGIRK1/2, thallium flux FluoZin-2; actives lie on both sides; glutamate co-added at its EC20 level.
For `Oc1oc(-c2cccc3ccccc23)nc1/C=N/c1nccs1`, the manual score was 0.

For `COCCN(C(=O)Cc1cccs1)C(C(=O)NCc1ccc(OC)cc1)c1ccccc1` (configuration not stated), the manual score was 0.

Regarding `COc1cc(NC(=O)CSc2nccc(C)n2)c(C)cc1[N+](=O)[O-]`, the manual score was 0.

Take `O=C1c2cccc3c(O)ccc(c23)C(=O)N1Cc1ccccc1`: the manual score is 3.

Take `O=C(Nc1ccc(SC(F)F)cc1)C12CCC(CC1)C2`: the manual score was 1 (active).

For `Cc1cccc(OCC(=O)NC(=S)N2CCCc3ccccc32)c1`, the manual score is 0.

For the molecule `Cc1csc(NC(=O)C(Cc2ccccc2)n2cccc2)n1` (configuration not stated), the manual score is 0.

On to `COC(=O)COn1c(SC(C)C)nc2ccccc2c1=O`, for which the manual score was 0.

On to `FC(F)Oc1ccccc1NC(=S)Nc1cccc(Cl)c1Cl`, for which the manual score is 1 (active).

Consider `Cc1ccc2oc(=O)c3cnn(CC(=O)N4CCc5ccccc5C4)c3c2c1`, for which the manual score is 0.

For the molecule `CCn1c(O)c(N=NC(=O)CNc2cccc(C)c2)c2ccccc21`, the manual score is 0.

Regarding `O=C(NNC(=O)c1cccs1)Nc1cccc(Cl)c1`, the manual score is 1 (active).

For `CCn1nc(C(=O)OCC(=O)c2c[nH]c3ccccc23)c2ccccc2c1=O`, the manual score was 0.

As for `CC1(C)CC(=O)C2=C(C1)OC(/N=C/N1CCOCC1)=C(C#N)C2c1ccccc1` (configuration not stated), the manual score was -1 (active).

Take `Cc1cc(C(=O)OCC(=O)Nc2ccc(F)cc2)c(C)o1`: the manual score was 0.

Take `CCOC(=O)c1c(C)c(C(=O)N2CCc3ccccc3C2)c(C)n1CC`: the manual score is -1 (active).

For `CCCCNC(=S)NC(=O)c1ccc([N+](=O)[O-])cc1`, the manual score was 1 (active).

As to `COC(=O)c1sc(NC(=S)NC(=O)c2cccc(C)c2)nc1C`, the manual score was 0.

For `CCCCn1c(-c2ccc(Cl)cc2)nc2c(=O)n(C)c(=O)[nH]c21`, the manual score is 0.

For `CC(=O)c1sc(NC(=O)c2cc(-c3ccccc3)nn2-c2ccccc2)nc1C`, the manual score was 1 (active).

For `O=c1c2ccccc2nc(-c2ccccc2)n1/N=C/c1ccc([N+](=O)[O-])cc1`, the manual score was 0.

Turning to `Cc1cccn2c(=O)c3cc(C#N)c(=NC(=O)c4cccnc4)n(CC4CCCO4)c3nc12` (configuration not stated), the manual score is 3.

Turning to `S=C(Nc1cccc(Cl)c1)Nc1cccc2cnccc12`, the manual score is 1 (active).

Regarding `CCOC(=O)C1=NN(C(=O)c2ccccc2)C(O)(c2ccc(C)cc2)C1` (configuration not stated), the manual score is 1 (active).

Take `Cc1ccc(Cn2c(SCC(=O)N3CC(=O)Nc4ccccc43)nc3ccccc3c2=O)cc1`: the manual score was 0.

On to `O=C(NC(=S)Nc1ccccc1)c1csnn1`, for which the manual score was 1 (active).

For the molecule `COCCNC(=O)CCCCCn1c(=S)[nH]c2ccccc2c1=O`, the manual score is 0.

Consider `CCn1nc(C(=O)OCC(=O)N2CCc3ccccc32)c2ccccc2c1=O`, for which the manual score was -1 (active).

In the case of `CCN(CC)C(=O)CSc1nc2ccccc2c(=O)n1-c1ccccc1OC`, the manual score was 0.

Turning to `Clc1ccccc1-c1nnc2sc(-c3ccccn3)nn12`, the manual score was 0.5.

Regarding `CCN1CCN(CCCOc2ccc(-c3ccccc3)cc2)CC1`, the manual score is -1 (active).

With `Cc1cccc(CSc2cccc3cccnc23)c1`, the manual score is 0.
